ChEMBL document CHEMBL1961873, “Compounds: GSK PKIS; Assays: Nanosyn kinase panel” (2012)
Values joined by “and” are separate entries in the source; they are usually repeats but may differ in a detail not shown here. Identical values can stand only once.

Columns and labels:
[1] = biological target: Tyrosine-protein kinase CSK (Homo sapiens) (UniProt P41240); settings: at 1 µM;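 note: each value is an averaged inhibition reading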
[2] = biological target: T1, Discoidin domain-containing receptor 2 (Homo sapiens) (UniProt Q16832); settings: at 0.1 µM
T1 sequence (whole entry): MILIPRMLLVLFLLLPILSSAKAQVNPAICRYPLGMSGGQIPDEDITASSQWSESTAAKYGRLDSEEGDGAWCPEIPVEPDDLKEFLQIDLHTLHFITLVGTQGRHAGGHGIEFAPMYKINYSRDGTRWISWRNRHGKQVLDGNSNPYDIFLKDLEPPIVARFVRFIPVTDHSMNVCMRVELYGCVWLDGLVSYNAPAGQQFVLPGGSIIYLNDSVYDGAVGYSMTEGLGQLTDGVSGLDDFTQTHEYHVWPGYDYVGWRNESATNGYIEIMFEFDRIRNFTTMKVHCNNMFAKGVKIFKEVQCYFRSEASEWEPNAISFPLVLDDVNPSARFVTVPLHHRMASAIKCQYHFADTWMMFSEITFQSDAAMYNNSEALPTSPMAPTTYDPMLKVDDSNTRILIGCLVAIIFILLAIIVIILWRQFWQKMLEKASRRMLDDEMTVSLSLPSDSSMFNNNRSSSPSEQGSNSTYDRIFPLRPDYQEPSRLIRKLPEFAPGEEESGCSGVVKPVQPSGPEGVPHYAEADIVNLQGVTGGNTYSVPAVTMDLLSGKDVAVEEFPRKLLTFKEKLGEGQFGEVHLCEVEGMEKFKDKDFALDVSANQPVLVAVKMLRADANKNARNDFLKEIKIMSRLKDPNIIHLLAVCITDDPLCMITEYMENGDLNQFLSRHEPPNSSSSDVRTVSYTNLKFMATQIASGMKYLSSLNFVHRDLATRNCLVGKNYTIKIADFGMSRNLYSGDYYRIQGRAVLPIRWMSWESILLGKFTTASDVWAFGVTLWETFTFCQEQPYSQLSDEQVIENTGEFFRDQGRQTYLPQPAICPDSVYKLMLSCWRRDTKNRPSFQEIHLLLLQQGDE

[3] = biological target: T1, Discoidin domain-containing receptor 2 (Homo sapiens); settings: at 1 µM
[4] = biological target: Epidermal growth factor receptor (Homo sapiens) (UniProt P00533); settings: at 0.1 µM
Chain of Epidermal growth factor receptor (Homo sapiens) (P00533 whole entry): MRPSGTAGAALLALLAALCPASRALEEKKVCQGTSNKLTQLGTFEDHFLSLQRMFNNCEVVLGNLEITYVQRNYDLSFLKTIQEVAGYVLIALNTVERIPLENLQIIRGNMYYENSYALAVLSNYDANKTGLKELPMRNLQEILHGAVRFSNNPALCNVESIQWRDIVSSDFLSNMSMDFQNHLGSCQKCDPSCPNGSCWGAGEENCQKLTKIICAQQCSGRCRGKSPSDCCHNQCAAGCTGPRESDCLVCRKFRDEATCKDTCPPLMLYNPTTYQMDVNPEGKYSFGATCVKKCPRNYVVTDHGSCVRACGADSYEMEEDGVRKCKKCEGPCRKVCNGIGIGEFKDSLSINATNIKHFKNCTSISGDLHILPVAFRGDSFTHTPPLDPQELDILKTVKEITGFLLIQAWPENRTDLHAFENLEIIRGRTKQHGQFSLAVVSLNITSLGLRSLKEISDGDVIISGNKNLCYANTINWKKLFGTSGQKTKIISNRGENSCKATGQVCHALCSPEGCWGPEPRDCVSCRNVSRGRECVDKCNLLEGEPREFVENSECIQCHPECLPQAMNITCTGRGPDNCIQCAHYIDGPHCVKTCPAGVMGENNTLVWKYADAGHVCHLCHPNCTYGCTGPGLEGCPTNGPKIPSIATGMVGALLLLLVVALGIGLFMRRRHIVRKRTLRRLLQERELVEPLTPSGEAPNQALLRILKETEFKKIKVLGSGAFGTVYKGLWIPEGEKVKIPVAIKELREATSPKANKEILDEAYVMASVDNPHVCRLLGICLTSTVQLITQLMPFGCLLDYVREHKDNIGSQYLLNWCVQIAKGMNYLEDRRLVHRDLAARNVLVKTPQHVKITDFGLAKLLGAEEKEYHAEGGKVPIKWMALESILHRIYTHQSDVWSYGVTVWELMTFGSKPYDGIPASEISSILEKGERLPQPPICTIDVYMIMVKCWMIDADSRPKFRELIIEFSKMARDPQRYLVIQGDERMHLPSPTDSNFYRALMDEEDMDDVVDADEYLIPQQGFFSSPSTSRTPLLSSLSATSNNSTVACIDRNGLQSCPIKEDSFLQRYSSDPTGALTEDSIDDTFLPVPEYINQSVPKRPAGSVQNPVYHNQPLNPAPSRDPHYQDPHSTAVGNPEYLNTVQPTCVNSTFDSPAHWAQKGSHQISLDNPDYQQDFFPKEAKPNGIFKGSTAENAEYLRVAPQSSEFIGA

[5] = biological target: Epidermal growth factor receptor (Homo sapiens) (UniProt P00533); settings: at 1 µM
[6] = test system: Epidermal growth factor receptor (Homo sapiens), P00533 [L858R]; settings: at 0.1 µM
Chain of Epidermal growth factor receptor (Homo sapiens), P00533 [L858R] (P00533 whole entry L858R): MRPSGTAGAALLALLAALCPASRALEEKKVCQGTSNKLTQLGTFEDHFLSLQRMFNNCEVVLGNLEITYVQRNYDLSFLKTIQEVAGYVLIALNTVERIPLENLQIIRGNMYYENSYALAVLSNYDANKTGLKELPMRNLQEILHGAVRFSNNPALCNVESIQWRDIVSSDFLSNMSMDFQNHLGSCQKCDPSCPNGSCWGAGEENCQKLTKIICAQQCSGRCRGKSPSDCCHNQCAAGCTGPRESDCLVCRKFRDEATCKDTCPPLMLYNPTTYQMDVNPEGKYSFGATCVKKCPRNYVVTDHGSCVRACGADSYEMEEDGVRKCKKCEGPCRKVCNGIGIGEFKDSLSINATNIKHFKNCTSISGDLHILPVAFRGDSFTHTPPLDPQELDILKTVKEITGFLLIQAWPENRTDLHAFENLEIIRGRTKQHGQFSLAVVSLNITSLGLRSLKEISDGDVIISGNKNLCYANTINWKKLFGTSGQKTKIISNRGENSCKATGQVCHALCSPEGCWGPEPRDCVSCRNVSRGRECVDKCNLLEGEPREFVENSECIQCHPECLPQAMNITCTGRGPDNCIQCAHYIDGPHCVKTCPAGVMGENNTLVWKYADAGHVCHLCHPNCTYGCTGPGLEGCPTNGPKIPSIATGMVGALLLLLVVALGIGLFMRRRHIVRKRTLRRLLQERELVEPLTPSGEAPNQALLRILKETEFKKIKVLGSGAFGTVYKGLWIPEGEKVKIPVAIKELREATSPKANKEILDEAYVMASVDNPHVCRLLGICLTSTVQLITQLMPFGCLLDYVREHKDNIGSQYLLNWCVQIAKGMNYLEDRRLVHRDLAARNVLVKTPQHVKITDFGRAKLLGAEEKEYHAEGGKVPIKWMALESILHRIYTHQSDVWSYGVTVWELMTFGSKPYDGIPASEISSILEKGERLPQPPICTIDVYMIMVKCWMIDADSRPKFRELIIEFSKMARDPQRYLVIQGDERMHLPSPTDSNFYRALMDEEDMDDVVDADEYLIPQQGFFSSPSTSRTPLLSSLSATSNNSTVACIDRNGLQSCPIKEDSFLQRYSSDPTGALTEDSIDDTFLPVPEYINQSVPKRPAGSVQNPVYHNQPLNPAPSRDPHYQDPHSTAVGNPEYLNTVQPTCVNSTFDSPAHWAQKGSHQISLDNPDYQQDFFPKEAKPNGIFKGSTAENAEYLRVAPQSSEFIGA

[7] = test system: Epidermal growth factor receptor (Homo sapiens), P00533 [L858R]; settings: at 1 µM
[8] = test system: Epidermal growth factor receptor (Homo sapiens), P00533 [L861Q]; settings: at 0.1 µM
Chain of Epidermal growth factor receptor (Homo sapiens), P00533 [L861Q] (P00533 whole entry L861Q): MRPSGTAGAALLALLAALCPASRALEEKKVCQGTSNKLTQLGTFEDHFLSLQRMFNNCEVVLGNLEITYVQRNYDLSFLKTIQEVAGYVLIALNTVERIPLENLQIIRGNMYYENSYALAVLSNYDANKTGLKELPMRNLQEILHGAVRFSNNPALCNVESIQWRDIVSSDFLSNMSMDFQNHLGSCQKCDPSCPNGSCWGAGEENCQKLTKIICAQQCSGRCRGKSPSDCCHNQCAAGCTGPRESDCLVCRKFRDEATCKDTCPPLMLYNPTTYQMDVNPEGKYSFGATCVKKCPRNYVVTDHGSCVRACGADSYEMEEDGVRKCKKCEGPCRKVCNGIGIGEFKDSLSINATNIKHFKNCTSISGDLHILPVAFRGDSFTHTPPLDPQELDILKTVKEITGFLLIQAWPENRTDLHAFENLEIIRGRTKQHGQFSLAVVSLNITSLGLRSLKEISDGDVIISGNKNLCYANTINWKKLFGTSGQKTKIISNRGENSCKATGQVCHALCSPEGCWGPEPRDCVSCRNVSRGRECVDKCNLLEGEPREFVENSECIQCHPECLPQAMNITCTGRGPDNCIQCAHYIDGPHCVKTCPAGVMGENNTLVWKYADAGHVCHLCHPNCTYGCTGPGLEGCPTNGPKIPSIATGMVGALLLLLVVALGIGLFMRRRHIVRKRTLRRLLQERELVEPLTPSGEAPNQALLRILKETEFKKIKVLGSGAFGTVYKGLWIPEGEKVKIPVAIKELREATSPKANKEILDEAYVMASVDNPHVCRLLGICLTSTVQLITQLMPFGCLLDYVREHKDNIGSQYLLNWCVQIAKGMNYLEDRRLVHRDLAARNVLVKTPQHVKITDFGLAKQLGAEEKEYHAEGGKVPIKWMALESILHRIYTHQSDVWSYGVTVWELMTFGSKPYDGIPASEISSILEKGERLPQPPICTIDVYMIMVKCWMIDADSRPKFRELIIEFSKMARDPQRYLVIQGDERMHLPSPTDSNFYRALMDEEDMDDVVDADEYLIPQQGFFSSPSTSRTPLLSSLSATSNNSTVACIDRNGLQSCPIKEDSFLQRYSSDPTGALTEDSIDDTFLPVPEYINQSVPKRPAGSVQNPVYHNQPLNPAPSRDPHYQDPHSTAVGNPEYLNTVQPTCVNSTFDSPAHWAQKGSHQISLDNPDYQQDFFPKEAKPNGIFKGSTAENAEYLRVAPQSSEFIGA

[9] = test system: Epidermal growth factor receptor (Homo sapiens), P00533 [L861Q]; settings: at 1 µM
[10] = test system: Epidermal growth factor receptor (Homo sapiens), P00533 [T790M]; settings: at 0.1 µM
[11] = test system: Epidermal growth factor receptor (Homo sapiens), P00533 [T790M]; settings: at 1 µM
[12] = test system: Epidermal growth factor receptor (Homo sapiens), P00533 [L858R,T790M]; settings: at 0.1 µM
[13] = test system: Epidermal growth factor receptor (Homo sapiens), P00533 [L858R,T790M]; settings: at 1 µM
[14] = biological target: Ephrin type-A receptor 2 (Homo sapiens) (UniProt P29317); settings: at 0.1 µM
[15] = biological target: Ephrin type-A receptor 2 (Homo sapiens) (UniProt P29317); settings: at 1 µM
[16] = biological target: T2, Ephrin type-A receptor 3 (Homo sapiens) (UniProt P29320); settings: at 0.1 µM
T2 sequence (whole entry): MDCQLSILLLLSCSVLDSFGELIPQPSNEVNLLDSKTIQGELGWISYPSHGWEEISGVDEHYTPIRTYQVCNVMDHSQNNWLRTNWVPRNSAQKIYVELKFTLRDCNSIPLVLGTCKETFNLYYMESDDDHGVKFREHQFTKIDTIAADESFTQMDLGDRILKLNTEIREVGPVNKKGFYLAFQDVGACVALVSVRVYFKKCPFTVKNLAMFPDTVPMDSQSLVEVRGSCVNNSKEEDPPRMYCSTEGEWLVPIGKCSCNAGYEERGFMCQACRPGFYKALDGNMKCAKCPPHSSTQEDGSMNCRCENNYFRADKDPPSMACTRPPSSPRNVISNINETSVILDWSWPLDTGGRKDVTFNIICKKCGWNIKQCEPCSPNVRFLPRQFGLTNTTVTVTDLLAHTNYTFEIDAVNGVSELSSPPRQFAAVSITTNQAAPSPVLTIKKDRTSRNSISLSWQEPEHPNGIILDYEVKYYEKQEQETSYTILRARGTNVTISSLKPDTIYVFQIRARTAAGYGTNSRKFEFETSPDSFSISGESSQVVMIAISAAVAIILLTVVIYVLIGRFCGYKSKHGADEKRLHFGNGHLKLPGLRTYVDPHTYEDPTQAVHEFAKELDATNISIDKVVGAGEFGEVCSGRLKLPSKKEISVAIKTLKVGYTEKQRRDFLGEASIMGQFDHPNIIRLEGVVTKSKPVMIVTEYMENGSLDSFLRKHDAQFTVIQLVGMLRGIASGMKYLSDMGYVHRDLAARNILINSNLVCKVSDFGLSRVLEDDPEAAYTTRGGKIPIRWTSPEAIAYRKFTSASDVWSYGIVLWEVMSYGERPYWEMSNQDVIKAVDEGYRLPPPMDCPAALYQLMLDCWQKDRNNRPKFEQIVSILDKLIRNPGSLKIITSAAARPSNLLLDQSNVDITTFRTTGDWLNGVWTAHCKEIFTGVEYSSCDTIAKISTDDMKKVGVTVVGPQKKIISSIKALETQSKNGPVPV

[17] = biological target: T2, Ephrin type-A receptor 3 (Homo sapiens); settings: at 1 µM
[18] = biological target: Ephrin type-A receptor 4 (Homo sapiens) (UniProt P54764); settings: at 0.1 µM
Chain of Ephrin type-A receptor 4 (Homo sapiens) (P54764 whole entry): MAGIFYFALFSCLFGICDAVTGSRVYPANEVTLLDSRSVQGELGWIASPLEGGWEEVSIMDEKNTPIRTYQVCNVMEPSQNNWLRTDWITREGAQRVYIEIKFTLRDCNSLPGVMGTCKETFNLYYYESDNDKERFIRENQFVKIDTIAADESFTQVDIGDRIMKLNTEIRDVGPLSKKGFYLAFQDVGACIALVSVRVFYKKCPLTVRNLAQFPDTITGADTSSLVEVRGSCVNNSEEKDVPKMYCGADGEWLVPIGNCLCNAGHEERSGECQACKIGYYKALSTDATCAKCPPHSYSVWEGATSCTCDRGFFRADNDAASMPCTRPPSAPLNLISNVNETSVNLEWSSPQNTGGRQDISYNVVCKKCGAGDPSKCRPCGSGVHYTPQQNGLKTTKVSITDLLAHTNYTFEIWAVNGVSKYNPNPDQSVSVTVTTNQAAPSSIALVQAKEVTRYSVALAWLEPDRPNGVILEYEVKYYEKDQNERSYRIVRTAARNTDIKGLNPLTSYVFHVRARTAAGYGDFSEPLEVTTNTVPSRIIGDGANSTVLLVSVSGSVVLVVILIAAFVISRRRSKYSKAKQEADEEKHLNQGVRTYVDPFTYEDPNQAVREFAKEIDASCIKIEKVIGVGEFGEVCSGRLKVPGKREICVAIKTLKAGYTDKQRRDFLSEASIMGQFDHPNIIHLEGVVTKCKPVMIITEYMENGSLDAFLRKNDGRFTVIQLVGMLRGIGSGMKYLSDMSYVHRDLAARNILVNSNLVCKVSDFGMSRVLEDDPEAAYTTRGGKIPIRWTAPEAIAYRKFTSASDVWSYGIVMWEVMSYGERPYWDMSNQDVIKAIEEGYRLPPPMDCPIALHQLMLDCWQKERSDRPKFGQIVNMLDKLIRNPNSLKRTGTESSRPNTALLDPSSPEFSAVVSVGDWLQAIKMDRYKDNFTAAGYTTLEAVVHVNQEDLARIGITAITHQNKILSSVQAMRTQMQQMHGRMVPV

[19] = biological target: Ephrin type-A receptor 4 (Homo sapiens) (UniProt P54764); settings: at 1 µM
[20] = biological target: T3, Ephrin type-B receptor 2 (Homo sapiens) (UniProt P29323); settings: at 0.1 µM;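 note: reported as mean inhibition of EPHB2, from the GSK PKIS dataset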
T3 sequence (whole entry): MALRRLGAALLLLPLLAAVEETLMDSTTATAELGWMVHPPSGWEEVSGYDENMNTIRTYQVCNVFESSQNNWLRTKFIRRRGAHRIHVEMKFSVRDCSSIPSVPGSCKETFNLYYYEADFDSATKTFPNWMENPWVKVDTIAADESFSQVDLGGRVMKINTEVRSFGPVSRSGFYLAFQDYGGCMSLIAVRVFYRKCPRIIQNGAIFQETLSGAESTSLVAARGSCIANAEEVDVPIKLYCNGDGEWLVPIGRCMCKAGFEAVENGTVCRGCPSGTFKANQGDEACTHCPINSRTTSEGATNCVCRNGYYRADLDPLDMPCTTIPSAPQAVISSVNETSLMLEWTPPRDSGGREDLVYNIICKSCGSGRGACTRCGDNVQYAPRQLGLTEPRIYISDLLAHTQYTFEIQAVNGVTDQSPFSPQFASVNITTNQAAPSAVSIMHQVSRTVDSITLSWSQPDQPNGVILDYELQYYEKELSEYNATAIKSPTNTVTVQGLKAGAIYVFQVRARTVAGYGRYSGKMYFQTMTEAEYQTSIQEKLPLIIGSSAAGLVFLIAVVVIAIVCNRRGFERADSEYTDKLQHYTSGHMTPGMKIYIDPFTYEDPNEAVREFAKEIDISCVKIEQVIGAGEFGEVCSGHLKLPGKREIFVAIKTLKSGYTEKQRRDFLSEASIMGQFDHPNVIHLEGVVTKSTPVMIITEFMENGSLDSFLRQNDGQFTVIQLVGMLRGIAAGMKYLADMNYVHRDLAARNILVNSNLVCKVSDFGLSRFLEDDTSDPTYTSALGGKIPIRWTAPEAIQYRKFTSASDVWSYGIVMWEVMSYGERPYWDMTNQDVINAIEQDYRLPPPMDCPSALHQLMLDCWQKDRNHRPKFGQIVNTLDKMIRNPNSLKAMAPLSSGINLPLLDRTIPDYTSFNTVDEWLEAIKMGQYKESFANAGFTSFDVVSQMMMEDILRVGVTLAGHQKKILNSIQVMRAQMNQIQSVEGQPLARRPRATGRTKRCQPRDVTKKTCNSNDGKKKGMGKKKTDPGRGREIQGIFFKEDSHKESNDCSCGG

Chain of Tyrosine-protein kinase CSK (Homo sapiens) (P41240 2-450 limits assumed): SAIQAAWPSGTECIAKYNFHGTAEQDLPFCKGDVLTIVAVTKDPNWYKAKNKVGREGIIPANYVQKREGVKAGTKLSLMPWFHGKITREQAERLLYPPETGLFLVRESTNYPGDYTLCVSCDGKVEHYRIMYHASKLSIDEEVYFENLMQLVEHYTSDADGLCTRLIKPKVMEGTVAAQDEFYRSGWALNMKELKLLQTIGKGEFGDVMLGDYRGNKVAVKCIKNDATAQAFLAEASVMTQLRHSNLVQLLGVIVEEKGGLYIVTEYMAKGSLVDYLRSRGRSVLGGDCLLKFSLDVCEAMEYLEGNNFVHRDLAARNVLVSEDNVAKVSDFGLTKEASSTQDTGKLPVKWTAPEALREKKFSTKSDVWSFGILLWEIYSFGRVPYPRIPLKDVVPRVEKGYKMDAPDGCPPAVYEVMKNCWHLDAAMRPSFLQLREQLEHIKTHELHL

SMILES: COC(=O)Nc1nc2ccc(Oc3ccc(NC(=O)Nc4cc(C(F)(F)F)ccc4F)cc3)cc2s1
- inhibition [1]: 33.4%
- inhibition [2]: 62.7%
- inhibition [3]: 83.6%
- inhibition [4]: 1.66%
- inhibition [5]: 3.16%
- inhibition [6]: -2.69%
- inhibition [7]: 2.24%
- inhibition [8]: -1.23%
- inhibition [9]: 1.41%
- inhibition [10]: 0.17%
- inhibition [11]: -0.72%
- inhibition [12]: 1.64%
- inhibition [13]: -2.5%
- inhibition [14]: 63.5%
- inhibition [15]: 93.5%
- inhibition [16]: 51.3%
- inhibition [17]: 68.4%
- inhibition [18]: 83.3%
- inhibition [19]: 86.1%
- inhibition [20]: 74.1%

SMILES: Fc1cccc(COc2ccc(Nc3ncncc3C#Cc3ccccc3)cc2Cl)c1
- inhibition [1]: 6.87%
- inhibition [2]: 1.28%
- inhibition [3]: 1.92%
- inhibition [4]: 23.9%
- inhibition [5]: 72.5%
- inhibition [6]: 3.93%
- inhibition [7]: 21.7%
- inhibition [8]: 16.6%
- inhibition [9]: 30.2%
- inhibition [10]: 3.89%
- inhibition [11]: 3.85%
- inhibition [12]: 3.98%
- inhibition [13]: 5.02%
- inhibition [14]: 4.2%
- inhibition [15]: 0.3%
- inhibition [16]: 4.46%
- inhibition [17]: 4.68%
- inhibition [18]: 9.27%
- inhibition [19]: 13.1%
- inhibition [20]: 8.04%

SMILES: Cc1nnc(-c2cccc(-c3ccc(C(=O)NCC4CC4)cc3)c2)o1
- inhibition [1]: 7.37%
- inhibition [2]: 2.21%
- inhibition [3]: 3.42%
- inhibition [4]: 1.17%
- inhibition [5]: 3.25%
- inhibition [6]: 2.9%
- inhibition [7]: 6.91%
- inhibition [8]: 3.75%
- inhibition [9]: 5.65%
- inhibition [10]: 3.93%
- inhibition [11]: 4.56%
- inhibition [12]: 2.93%
- inhibition [13]: 3.63%
- inhibition [14]: 1.56%
- inhibition [15]: 0.66%
- inhibition [16]: 5.76%
- inhibition [17]: 6.16%
- inhibition [18]: 11.3%
- inhibition [19]: 10.8%
- inhibition [20]: 11.1%

SMILES: Cn1c(-c2nonc2N)nc2cnccc21
- inhibition [1]: -0.66%
- inhibition [2]: 0.53%
- inhibition [3]: 2.78%
- inhibition [4]: 8.18%
- inhibition [5]: 8.08%
- inhibition [6]: 3.74%
- inhibition [7]: 5.92%
- inhibition [8]: 3.1%
- inhibition [9]: 4.3%
- inhibition [10]: 1.55%
- inhibition [11]: 0.67%
- inhibition [12]: -1.07%
- inhibition [13]: -0.94%
- inhibition [14]: 1.97%
- inhibition [15]: 1.07%
- inhibition [16]: 6.89%
- inhibition [17]: 4.47%
- inhibition [18]: 7.88%
- inhibition [19]: 4.19%
- inhibition [20]: 4.59%

SMILES: CN1CCC(C(=O)Nc2n[nH]c3nc(-c4ccc(O)cc4)c(Br)cc23)CC1
- inhibition [1]: 7.63% and 4.28%
- inhibition [2]: -0.34% and 1.94%
- inhibition [3]: 0.35% and 3.34%
- inhibition [4]: -1.4% and 2.45%
- inhibition [5]: -1.83% and 5.5%
- inhibition [6]: 3.81% and 2.33%
- inhibition [7]: 5.88% and 4.98%
- inhibition [8]: 2.69% and 0.43%
- inhibition [9]: 2.01% and 1.22%
- inhibition [10]: 2.13% and 0.11%
- inhibition [11]: 2.93% and 1.04%
- inhibition [12]: -0.55% and -2.98%
- inhibition [13]: 1.4% and -0.59%
- inhibition [14]: -3.15% and 0%
- inhibition [15]: -2.77% and -1.38%
- inhibition [16]: -0.96% and 1.14%
- inhibition [17]: -1.23% and 3.96%
- inhibition [18]: 7.94% and 4.03%
- inhibition [19]: 10.9% and 9.16%
- inhibition [20]: 2.8% and -0.98%

SMILES: CS(=O)(=O)CCNCc1ccc(-c2ccc3ncnc(Nc4ccc(OCc5cccc(C(F)(F)F)c5)cc4)c3c2)o1
- inhibition [1]: 3.02%
- inhibition [2]: 0.91%
- inhibition [3]: 2.9%
- inhibition [4]: 15.5%
- inhibition [5]: 58.8%
- inhibition [6]: 6.17%
- inhibition [7]: 26.7%
- inhibition [8]: 14.4%
- inhibition [9]: 34.4%
- inhibition [10]: 0.24%
- inhibition [11]: 1.6%
- inhibition [12]: 0.98%
- inhibition [13]: 3.77%
- inhibition [14]: 0.34%
- inhibition [15]: 0.55%
- inhibition [16]: 2.95%
- inhibition [17]: 2.34%
- inhibition [18]: 6.4%
- inhibition [19]: 8.61%
- inhibition [20]: 7.05%

SMILES: O=C(O[C@H]1CN[C@H](C#Cc2cc3ncnc(Nc4ccc5c(cnn5Cc5ccccc5)c4)c3s2)C1)N1CCOCC1
- inhibition [1]: 4.15%
- inhibition [2]: 0.56%
- inhibition [3]: 0.22%
- inhibition [4]: 72.3%
- inhibition [5]: 83.3%
- inhibition [6]: 14.2%
- inhibition [7]: 56.2%
- inhibition [8]: 25.9%
- inhibition [9]: 44.2%
- inhibition [10]: 0.87%
- inhibition [11]: 9.06%
- inhibition [12]: -5.39%
- inhibition [13]: -1.26%
- inhibition [14]: -1.74%
- inhibition [15]: -2.68%
- inhibition [16]: -0.31%
- inhibition [17]: 0.9%
- inhibition [18]: -0.59%
- inhibition [19]: 1.79%
- inhibition [20]: -3.66%
